Results from PubChem BioAssay (Tox21).
Records with an inconclusive call do not appear. Activity calls are given as the source filed them. The call rests on the fitted dose curve; in most records, active means well fitted curve in the direction sought with a large enough effect in the repeat runs; inconclusive means weak or mixed curves; inactive means no such curve, though single readings can be large; an effect the other way counts as inactive or inconclusive.

Experiments:
[1] = Caspase-3/7 induction in CHO-K1 cells by small molecules, qHTS cell viability counter screen (AID 1346979); further: nearly all actives have a fitted effect of over 35% in size; further: potency means the concentration at half of the fitted maximal effect
Summary of the method: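 Multiplexed with Caspase-Glo 3/7 in CHO-K1 cells, this counter screen added CellTiter-Fluor after 16hr of compound exposure and recorded fluorescence 1hr later.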

[2] = Caspase-3/7 induction in CHO-K1 cells by small molecules, qHTS assay (AID 1346980); further: nearly all actives have a fitted effect of over 15% in size
Summary of the method: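 Wild-type cells were seeded at 1,500 per well and settled 5 hr at 37 C, 5% CO2, then exposed to DMSO-dissolved compounds for 17 hr. Caspase-Glo 3/7 reagent was added, and luminescence was read after 30min at room temperature.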

[3] = Caspase-3/7 induction in HepG2 cells by small molecules, qHTS cell viability counter screen (AID 1346981); further: series mostly up to about 92 µM; nearly all actives have a fitted effect of over 30% in size
Summary of the method: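 In this quantitative HTS counter screen, compounds delivered in DMSO were left on unmodified HepG2 cells for 16 hr at 37 C. Viability was then determined fluorometrically with CellTiter-Fluor, in parallel with caspase-3/7 induction in the same wells.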

[4] = biological target: Nuclear receptor subfamily 1 group I member 2 (Homo sapiens) (UniProt O75469); experiment: Human pregnane X receptor (PXR) small molecule agonists, qHTS assay (AID 1346982); further: nearly all actives have a fitted effect of over 35% in size; further: potency means the concentration at half of the fitted maximal effect
Summary of the method: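 Reporter HepG2 cells expressing PXR-Luc are cultured in charcoal-stripped FBS (5%), treated with compounds for 24 hr at 37 C, and assayed by ONE-Glo luminescence after 30 min at room temperature.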

[5] = biological target: Nuclear receptor subfamily 1 group I member 2 (Rattus norvegicus) (UniProt Q9R1A7); experiment: Rat pregnane X receptor (rPXR) activation by small molecules, qHTS assay (AID 1346983); settings: rPXR luciferase reporter cells, One-Glo luminescence, 24 h; hits give high values; further: nearly all actives have a fitted effect of over 20% in size
Summary of the method: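 Cell-based rPXR luciferase reporter assay, 2,000 cells per well, rested 5hr at 37 C before compound addition in DMSO, then 24 hr at 37 C. One-Glo reagent was added and luminescence read after 30 min at room temperature.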

[6] = biological target: Nuclear receptor subfamily 1 group I member 2 (Homo sapiens) (UniProt O75469); experiment: CYP3A4 induction through human pregnane X receptor (PXR) by small molecules, qHTS assay (AID 1346984); further: nearly all actives have a fitted effect of over 40% in size
Summary of the method: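 Induction measured in HepG2-based DPX-2 cells co-expressing human PXR and a CYP3A4 promoter-driven luciferase. After a 24-hour compound exposure, cells received CYP3A4 luciferin substrate at 3uM final for 3 hours, and light output was then recorded.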

[7] = biological target: Cytochrome P450 2C19 (Homo sapiens) (UniProt P33261); experiment: Cytochrome P450 Family 2 Subfamily C Member 19 (CYP2C19) small molecule antagonists: luciferase reporter qHTS assay (AID 1671197); further: nearly all actives have a fitted effect of over 65% in size; further: potency means the concentration at half of the fitted maximal effect
Summary of the method: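 Relative luminescence units recorded 20 min after the detection reagent stopped a 1 h, 37C CYP2C19 reaction on proluciferin substrate, which was started by NADPH regeneration following 10 min room-temperature compound preincubation; ketoconazole positive control.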

[8] = biological target: Cytochrome P450 2C9 (Homo sapiens) (UniProt P11712); experiment: Cytochrome P450 Family 2 Subfamily C Member 9 (CYP2C9) small molecule antagonists: luciferase reporter qHTS assay (AID 1671198); further: series mostly up to about 120 µM; nearly all actives have a fitted effect of over 50% in size
Summary of the method: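 CYP2C9 activity was measured with a P450-Glo proluciferin substrate. Enzyme–substrate mix was held with compound for 10 min at room temperature, then NADPH regeneration solution was added for 1 h at 37C. Luciferin product was read as luminescence.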

[9] = biological target: Cytochrome P450 2D6 (Homo sapiens) (UniProt P10635); experiment: Cytochrome P450 Family 2 Subfamily D Member 6 (CYP2D6) small molecule antagonists: luciferase reporter qHTS assay (AID 1671196); further: nearly all actives have a fitted effect of over 50% in size; further: potency means the concentration at half of the fitted maximal effect
Summary of the method: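 Test chemicals meet CYP2D6 plus proluciferin substrate (10 min, RT); NADPH regenerating solution then drives turnover for 1 h. Detection reagent halts the reaction; luminescence measured after 20 min.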

[10] = biological target: Nuclear receptor subfamily 1 group I member 2 (Homo sapiens) (UniProt O75469); experiment: Human pregnane X receptor (PXR) activation by small molecules, qHTS assay (AID 1346985); further: nearly all actives have a fitted effect of over 40% in size
Summary of the method: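 DPX-2 cells (HepG2 co-transfected with a PXR response element and a CYP3A4-promoter luciferase construct) were seeded at 2,000 per well, rested 5 hr at 37C, then exposed to DMSO-dissolved compounds for 24 hr. Activation was read as luciferase luminescence.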
On the % scale 0 is the no-effect control and ±100 the full control effect.

Chain of Nuclear receptor subfamily 1 group I member 2 (Rattus norvegicus) (Q9R1A7 whole entry, looked up): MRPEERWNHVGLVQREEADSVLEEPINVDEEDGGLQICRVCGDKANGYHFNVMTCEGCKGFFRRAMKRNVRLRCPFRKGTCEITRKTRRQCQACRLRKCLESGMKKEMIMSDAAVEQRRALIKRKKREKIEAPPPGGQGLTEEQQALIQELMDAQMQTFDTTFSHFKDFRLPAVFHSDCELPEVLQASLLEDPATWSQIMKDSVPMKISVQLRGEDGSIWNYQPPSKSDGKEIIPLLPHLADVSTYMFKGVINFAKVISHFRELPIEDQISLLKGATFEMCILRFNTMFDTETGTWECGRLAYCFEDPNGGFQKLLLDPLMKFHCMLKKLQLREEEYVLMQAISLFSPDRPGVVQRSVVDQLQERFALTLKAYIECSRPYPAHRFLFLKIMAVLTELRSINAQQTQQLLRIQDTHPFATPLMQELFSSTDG
Chain of Cytochrome P450 2D6 (Homo sapiens) (P10635 whole entry, looked up): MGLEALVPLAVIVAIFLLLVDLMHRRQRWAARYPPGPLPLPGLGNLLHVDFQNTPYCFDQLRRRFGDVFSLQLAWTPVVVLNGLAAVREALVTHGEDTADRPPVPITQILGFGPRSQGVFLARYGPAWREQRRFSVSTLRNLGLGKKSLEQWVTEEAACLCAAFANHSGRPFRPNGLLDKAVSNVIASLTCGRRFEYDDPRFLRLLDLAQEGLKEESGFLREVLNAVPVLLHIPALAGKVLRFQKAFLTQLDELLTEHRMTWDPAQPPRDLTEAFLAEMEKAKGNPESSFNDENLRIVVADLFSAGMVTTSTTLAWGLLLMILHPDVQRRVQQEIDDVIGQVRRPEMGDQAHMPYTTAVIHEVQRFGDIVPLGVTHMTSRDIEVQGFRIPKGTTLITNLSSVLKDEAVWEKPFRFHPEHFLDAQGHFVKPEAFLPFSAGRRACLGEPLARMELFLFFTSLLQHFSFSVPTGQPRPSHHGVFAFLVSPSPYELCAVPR
Chain of Nuclear receptor subfamily 1 group I member 2 (Homo sapiens) (O75469 whole entry, looked up): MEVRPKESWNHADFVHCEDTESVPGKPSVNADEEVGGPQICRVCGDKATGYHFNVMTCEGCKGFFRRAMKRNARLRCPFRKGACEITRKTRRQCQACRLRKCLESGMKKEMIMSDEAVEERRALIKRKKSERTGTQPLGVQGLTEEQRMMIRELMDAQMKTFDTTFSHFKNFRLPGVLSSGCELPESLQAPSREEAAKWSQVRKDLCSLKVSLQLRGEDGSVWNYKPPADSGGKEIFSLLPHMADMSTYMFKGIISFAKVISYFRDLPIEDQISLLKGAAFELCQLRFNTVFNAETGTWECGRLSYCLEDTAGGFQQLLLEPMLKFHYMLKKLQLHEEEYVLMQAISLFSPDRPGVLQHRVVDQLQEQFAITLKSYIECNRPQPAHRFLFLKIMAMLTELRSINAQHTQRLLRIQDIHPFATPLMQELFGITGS
Chain of Cytochrome P450 2C19 (Homo sapiens) (P33261 whole entry, looked up): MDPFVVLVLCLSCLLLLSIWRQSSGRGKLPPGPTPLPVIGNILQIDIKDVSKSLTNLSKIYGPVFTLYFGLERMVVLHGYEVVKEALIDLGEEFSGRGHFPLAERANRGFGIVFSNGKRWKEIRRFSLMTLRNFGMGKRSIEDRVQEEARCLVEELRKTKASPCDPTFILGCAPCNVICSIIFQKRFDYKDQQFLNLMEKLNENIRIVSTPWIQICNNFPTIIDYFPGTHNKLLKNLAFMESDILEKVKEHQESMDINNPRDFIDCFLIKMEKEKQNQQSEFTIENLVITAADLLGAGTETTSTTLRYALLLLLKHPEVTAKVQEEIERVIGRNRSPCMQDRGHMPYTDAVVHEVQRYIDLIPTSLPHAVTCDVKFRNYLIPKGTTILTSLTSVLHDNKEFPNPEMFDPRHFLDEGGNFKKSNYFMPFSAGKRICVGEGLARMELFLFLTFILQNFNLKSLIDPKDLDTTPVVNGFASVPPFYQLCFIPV
Chain of Cytochrome P450 2C9 (Homo sapiens) (P11712 whole entry, looked up): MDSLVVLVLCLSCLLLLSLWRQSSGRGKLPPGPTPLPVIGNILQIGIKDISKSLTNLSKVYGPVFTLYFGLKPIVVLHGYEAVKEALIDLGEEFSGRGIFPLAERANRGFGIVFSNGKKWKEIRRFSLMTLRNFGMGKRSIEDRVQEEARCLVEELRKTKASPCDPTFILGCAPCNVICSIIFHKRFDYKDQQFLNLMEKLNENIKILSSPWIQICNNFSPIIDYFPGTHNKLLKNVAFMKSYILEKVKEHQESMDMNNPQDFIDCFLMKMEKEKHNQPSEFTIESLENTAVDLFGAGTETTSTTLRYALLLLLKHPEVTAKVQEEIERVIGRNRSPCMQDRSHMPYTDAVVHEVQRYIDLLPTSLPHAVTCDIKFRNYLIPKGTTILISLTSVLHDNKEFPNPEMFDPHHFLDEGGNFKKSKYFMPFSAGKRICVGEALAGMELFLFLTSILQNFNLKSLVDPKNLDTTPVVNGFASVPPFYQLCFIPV

O=C(NCCN1CCOCC1)c1ccc(Cl)cc1
inactive: Potency [1] | outcome [2] | Potency [3] | Potency [4] | max activation [5] 1.47% | Potency [6] | Potency [8]
active: Potency [7] 34.7 µM

NS(=O)(=O)c1ccc(NC(=O)CCC(=O)O)cc1
inactive: Potency [1] | outcome [2] | Potency [3] | Potency [4] | max activation [5] -2.26% | Potency [6] | Potency [9] | Potency [7] | Potency [8]

O=C1c2ccccc2C(=O)C1c1ccccc1
inactive: Potency [1] | outcome [2] | Potency [3] | Potency [4] | max activation [5] -1.16% | Potency [6] | Potency [9] | Potency [8]

Cc1c(I)c(=O)n(-c2ccccc2)n1C
inactive: Potency [1] | outcome [2] | Potency [3] | Potency [4] | max activation [5] -0.919% | Potency [9] | Potency [7]

COc1nccnc1NS(=O)(=O)c1ccc(N)cc1
inactive: Potency [1] | outcome [2] | Potency [3] | Potency [4] | max activation [5] 3.09% | Potency [6] | Potency [9] | Potency [7] | Potency [8]

NNc1nnc(NN)c2ccccc12
inactive: Potency [1] | outcome [2] | Potency [3] | Potency [4] | Potency [6] | Potency [7]

Cc1cccc(C)c1OCC(C)N (configuration not stated)
active: Potency [9] 13.8 µM
inactive: Potency [1] | outcome [2] | Potency [3] | Potency [4] | max activation [5] -1.45% | Potency [6]

CC(S)C(=O)NCC(=O)O (configuration not stated)
inactive: Potency [1] | outcome [2] | Potency [3] | Potency [4] | max activation [5] -1.79% | Potency [6] | Potency [9] | Potency [8]

O=C1c2ccccc2C(=O)N1CCl
inactive: Potency [1] | outcome [2] | Potency [3] | Potency [4]

CC1(C)S[C@@H]2[C@H](N=CN3CCCCCC3)C(=O)N2[C@H]1C(=O)O
inactive: Potency [1] | outcome [2] | Potency [3] | Potency [4] | max activation [5] -0.392% | Potency [6] | Potency [9] | Potency [7] | Potency [8]

CC(=O)CCCCn1c(=O)c2c(ncn2C)n(C)c1=O
inactive: Potency [1] | outcome [2] | Potency [3] | Potency [4] | max activation [5] -1.72% | Potency [6] | Potency [10] | Potency [9] | Potency [8]

CC(CC=O)CCCC(C)(C)O (configuration not stated)
active: Potency [9] 39.7 µM | Potency [7] 79.2 µM
inactive: Potency [1] | outcome [2] | Potency [3] | Potency [4] | max activation [5] -1.75% | Potency [6]

O=C1O[C@@H]2[C@@H](O)[C@H](O)O[C@@H]2[C@H]1O
inactive: Potency [1] | outcome [2] | Potency [3] | Potency [4] | Potency [9]

CCOC(=O)[C@H](CCc1ccccc1)N[C@@H](C)C(=O)N1C(=O)N(C)C[C@H]1C(=O)O
inactive: Potency [1] | outcome [2] | Potency [3] | Potency [4] | max activation [5] -1.3% | Potency [6] | Potency [10] | Potency [9] | Potency [7] | Potency [8]

NCCN1CCOCC1
inactive: Potency [1] | outcome [2] | Potency [3]

CCOC(=O)c1ccc(OC(=O)CCCCCN=C(N)N)cc1
inactive: Potency [1] | outcome [2] | Potency [3] | Potency [4] | max activation [5] 0.318% | Potency [6] | Potency [10] | Potency [7] | Potency [8]
active: Potency [9] 0.309 µM

C[C@H](N)[C@H](O)c1cccc(O)c1
inactive: Potency [1] | outcome [2] | Potency [3] | Potency [4] | max activation [5] -0.575% | Potency [7]

COCCOC(=O)C1=C(C)NC(C)=C(C(=O)OC(C)C)C1c1cccc([N+](=O)[O-])c1 (configuration not stated)
inactive: outcome [2]
active: Potency [1] 21.1 µM

O=C(NCCc1c[nH]c2ccccc12)c1cccnc1
inactive: Potency [1] | outcome [2] | Potency [3] | Potency [6]
active: Potency [4] 26.6 µM | Potency [7] 7.76 µM

Cc1cc2cc3c(C)cc(=O)oc3c(C)c2o1
inactive: Potency [1] | outcome [2] | Potency [3] | max activation [5] 1.62% | Potency [6] | Potency [9] | Potency [7] | Potency [8]
active: Potency [4] 5.96 µM

CC(C)NCC(O)COc1ccc(COCCOC(C)C)cc1 (configuration not stated)
inactive: Potency [1] | outcome [2] | Potency [3] | Potency [4] | max activation [5] -3.07% | Potency [6] | Potency [9] | Potency [7] | Potency [8]

COC(=O)[C@@H]1[C@H]2C[C@H]3c4[nH]c5ccccc5c4CCN3C[C@@H]2CC[C@@H]1O
inactive: Potency [1] | outcome [2] | Potency [3]

Nc1ncnc(Nc2ccccc2)n1
inactive: Potency [1] | outcome [2] | Potency [3] | Potency [4] | max activation [5] 2.76% | Potency [6] | Potency [7] | Potency [8]

Cc1ccsc1/C=C/C1=NCCCN1C
inactive: Potency [1] | outcome [2] | Potency [3] | Potency [4] | max activation [5] -1.84% | Potency [6] | Potency [7]

CCN1CCc2nc(N)oc2CC1
inactive: Potency [1] | outcome [2] | Potency [3] | Potency [4] | max activation [5] -5.4% | Potency [6] | Potency [8]
